# Test results reported in paper PMC7862700, “An all-to-all approach to the identification of sequence-specific readers for epigenetic DNA modifications on cytosine”.
# Legend:
# Test in all cases: DAPPL (digital affinity profiling via proximity ligation, sequencing); 10 mM Tris-HCl pH 7.5, 50 mM NaCl, 1 mM DTT, 4% glycerol, room temperature, 30 min; GST-TFs on glutathione beads, 16-mer random dsDNA library, 0.1% formaldehyde crosslink after washing; high values mean tight binding
# [1] = biological target: T1, FLI1 (Homo sapiens, UniProt Q01543 1-452); conditions: protein: recombinant; tags: N-terminal GST; dsDNA, one strand shown
# T1 sequence: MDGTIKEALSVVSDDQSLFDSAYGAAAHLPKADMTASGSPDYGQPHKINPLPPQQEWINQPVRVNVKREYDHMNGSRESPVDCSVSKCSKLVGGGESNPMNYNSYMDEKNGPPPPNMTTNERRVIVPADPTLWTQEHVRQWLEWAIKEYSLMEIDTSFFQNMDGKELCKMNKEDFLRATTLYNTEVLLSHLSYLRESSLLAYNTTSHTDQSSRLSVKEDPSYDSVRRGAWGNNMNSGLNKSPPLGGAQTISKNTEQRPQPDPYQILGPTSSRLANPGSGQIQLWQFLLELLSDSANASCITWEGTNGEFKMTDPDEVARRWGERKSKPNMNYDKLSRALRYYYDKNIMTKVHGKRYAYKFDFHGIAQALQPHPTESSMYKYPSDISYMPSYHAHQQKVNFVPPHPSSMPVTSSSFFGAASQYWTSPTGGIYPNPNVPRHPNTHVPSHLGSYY
# Summary of the method: (§1)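 Human transcription factors carrying a GST fusion were produced in yeast, bound to glutathione beads, tagged with DNA barcodes and pooled together with a tag-only sample. Each pool was held with 200 nmole of a random double-stranded 16-mer DNA library in Tris/NaCl/DTT/glycerol buffer for 30 min at room temperature, then washed, crosslinked in 0.1% formaldehyde, proximity-ligated with BsaI/T4 ligase (1 h, 37 °C), PCR-amplified and sequenced on an Illumina NextSeq500. Binding signal is the read frequency of each hexamer for a given factor divided by its frequency in the tag-only sample.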
# [2] = biological target: T2, ELK1 (Homo sapiens, UniProt P19419 1-428); conditions: protein: recombinant; tags: N-terminal GST; dsDNA, one strand shown
# T2 sequence: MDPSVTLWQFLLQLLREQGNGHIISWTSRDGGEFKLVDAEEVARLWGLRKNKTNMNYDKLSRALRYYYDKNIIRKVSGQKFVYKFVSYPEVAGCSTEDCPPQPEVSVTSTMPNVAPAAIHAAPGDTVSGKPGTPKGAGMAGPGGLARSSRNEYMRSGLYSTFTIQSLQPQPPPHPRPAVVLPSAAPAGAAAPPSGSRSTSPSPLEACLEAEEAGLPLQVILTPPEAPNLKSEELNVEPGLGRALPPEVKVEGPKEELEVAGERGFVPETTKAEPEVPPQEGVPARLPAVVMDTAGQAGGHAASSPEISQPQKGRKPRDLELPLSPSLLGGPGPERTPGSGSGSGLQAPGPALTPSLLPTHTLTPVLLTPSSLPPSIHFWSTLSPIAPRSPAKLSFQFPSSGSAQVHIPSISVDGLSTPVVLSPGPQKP
# Summary of the method: as §1
# [3] = biological target: T3, GABPA (Homo sapiens, UniProt Q06546 1-454); conditions: protein: recombinant; tags: N-terminal GST; dsDNA, one strand shown
# T3 sequence: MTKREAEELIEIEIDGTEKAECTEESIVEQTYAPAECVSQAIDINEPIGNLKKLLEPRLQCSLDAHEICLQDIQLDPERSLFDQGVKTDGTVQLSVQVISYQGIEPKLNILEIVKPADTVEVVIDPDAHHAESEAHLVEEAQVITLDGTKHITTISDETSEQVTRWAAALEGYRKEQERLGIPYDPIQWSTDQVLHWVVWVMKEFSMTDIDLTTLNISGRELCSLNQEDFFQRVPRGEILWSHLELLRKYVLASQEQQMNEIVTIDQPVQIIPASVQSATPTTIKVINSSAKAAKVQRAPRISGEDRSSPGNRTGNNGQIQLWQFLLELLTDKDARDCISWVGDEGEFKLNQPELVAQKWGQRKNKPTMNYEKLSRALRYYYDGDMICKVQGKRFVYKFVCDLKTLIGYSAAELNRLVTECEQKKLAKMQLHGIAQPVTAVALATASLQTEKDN
# Summary of the method: as §1
# [4] = biological target: T4, ERG (Homo sapiens, UniProt P11308 1-479); conditions: protein: recombinant; tags: N-terminal GST; dsDNA, one strand shown
# T4 sequence: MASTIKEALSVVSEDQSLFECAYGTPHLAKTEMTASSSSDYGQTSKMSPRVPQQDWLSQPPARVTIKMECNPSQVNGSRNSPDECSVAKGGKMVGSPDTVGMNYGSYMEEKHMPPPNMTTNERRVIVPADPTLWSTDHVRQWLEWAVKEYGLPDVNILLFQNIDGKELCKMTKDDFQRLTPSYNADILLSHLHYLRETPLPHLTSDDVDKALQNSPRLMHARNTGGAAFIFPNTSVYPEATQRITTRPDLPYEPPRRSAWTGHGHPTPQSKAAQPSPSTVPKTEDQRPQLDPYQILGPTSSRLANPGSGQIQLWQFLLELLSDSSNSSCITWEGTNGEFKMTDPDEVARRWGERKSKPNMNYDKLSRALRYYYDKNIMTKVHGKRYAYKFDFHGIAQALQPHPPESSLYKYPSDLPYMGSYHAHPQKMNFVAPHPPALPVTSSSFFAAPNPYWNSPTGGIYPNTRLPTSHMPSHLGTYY
# Summary of the method: as §1
# [5] = biological target: ELF1 (Homo sapiens, UniProt P32519 1-619); conditions: protein: recombinant; tags: N-terminal GST; dsDNA, one strand shown
# Chain of ELF1 (P32519 whole entry): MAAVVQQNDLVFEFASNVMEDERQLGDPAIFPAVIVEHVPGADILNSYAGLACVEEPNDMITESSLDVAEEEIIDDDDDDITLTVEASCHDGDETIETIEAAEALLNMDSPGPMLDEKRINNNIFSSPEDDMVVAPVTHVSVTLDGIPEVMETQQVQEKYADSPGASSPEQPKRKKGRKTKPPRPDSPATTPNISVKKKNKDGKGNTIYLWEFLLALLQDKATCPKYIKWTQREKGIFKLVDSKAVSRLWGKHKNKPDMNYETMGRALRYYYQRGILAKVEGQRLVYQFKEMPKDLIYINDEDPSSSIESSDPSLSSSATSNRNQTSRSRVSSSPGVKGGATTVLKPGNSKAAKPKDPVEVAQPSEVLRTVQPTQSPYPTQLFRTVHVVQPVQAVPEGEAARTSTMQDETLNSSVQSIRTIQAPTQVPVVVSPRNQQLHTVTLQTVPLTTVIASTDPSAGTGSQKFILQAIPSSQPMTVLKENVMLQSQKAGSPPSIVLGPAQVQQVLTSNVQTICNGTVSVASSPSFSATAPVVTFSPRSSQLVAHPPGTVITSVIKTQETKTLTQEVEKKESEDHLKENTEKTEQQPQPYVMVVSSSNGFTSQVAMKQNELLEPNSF
# Summary of the method: as §1
# [6] = biological target: T5, EHF (Homo sapiens, UniProt Q9NZC4 1-300); conditions: protein: recombinant; tags: N-terminal GST; dsDNA, one strand shown
# T5 sequence: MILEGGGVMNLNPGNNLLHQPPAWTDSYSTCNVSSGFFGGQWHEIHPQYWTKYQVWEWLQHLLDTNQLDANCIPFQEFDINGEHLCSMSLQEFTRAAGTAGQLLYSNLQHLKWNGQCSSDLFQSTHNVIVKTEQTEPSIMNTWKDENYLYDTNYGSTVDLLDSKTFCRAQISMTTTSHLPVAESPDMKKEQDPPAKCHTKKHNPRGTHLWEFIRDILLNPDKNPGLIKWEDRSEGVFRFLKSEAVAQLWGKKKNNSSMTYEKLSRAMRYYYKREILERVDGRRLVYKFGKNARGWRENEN
# Summary of the method: as §1
# [7] = biological target: SPI1 (Homo sapiens, UniProt P17947 1-270); conditions: protein: recombinant; tags: N-terminal GST; dsDNA, one strand shown
# Summary of the method: as §1
# [8] = biological target: SPIB (Homo sapiens, UniProt Q01892 1-262); conditions: protein: recombinant; tags: N-terminal GST; dsDNA, one strand shown
# Chain of SPIB (Q01892 whole entry): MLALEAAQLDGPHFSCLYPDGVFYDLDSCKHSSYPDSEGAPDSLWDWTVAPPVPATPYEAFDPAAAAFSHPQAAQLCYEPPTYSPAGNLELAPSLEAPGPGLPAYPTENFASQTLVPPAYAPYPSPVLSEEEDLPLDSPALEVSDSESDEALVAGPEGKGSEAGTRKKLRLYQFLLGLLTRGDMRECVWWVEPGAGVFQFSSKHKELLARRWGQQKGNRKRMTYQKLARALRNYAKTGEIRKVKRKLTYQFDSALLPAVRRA
# Summary of the method: as §1
# [9] = biological target: T6, ELK3 (Homo sapiens, UniProt P41970 1-407); conditions: protein: recombinant; tags: N-terminal GST; dsDNA, one strand shown
# T6 sequence: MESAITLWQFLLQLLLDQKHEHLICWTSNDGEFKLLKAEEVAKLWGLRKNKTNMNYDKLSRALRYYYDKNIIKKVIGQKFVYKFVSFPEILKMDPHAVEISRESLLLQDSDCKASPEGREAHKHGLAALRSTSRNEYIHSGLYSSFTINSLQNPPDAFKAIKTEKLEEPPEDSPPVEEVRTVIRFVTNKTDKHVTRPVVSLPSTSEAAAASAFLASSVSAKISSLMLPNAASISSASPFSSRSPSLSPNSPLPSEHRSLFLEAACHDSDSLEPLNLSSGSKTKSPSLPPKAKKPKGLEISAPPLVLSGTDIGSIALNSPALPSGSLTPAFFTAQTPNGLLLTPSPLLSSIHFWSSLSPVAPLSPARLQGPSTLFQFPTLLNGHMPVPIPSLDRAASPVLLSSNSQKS
# Summary of the method: as §1
# [10] = biological target: T7, FEV (Homo sapiens, UniProt Q99581 1-238); conditions: protein: recombinant; tags: N-terminal GST; dsDNA, one strand shown
# T7 sequence: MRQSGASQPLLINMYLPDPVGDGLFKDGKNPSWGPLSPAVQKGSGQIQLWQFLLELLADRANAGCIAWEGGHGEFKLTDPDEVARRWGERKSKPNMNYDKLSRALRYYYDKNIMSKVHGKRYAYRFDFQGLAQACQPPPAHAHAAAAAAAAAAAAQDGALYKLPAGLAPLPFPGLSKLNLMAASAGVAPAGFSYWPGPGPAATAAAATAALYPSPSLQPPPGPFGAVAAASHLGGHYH
# Summary of the method: as §1
# [11] = biological target: ETV5 (Homo sapiens, UniProt P41161 1-510); conditions: protein: recombinant; tags: N-terminal GST; dsDNA, one strand shown
# Chain of ETV5 (P41161 whole entry): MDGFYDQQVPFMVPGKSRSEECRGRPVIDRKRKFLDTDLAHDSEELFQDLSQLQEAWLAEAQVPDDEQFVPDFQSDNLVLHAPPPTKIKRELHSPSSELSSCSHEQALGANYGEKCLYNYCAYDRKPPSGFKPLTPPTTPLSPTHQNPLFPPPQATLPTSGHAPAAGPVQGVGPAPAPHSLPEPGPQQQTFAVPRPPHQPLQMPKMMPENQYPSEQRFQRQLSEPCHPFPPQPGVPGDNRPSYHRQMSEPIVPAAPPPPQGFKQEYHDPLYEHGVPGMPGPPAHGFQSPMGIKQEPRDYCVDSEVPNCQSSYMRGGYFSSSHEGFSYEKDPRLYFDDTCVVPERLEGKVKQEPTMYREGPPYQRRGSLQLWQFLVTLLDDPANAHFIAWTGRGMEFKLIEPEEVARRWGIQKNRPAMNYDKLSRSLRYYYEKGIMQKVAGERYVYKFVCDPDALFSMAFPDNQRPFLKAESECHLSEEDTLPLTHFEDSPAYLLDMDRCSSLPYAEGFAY
# Summary of the method: as §1
# [12] = biological target: HSF1 (Homo sapiens, UniProt Q00613 1-529); conditions: protein: recombinant; tags: N-terminal GST; chain copies: 3; dsDNA, one strand shown
# Chain of HSF1 (Q00613 whole entry): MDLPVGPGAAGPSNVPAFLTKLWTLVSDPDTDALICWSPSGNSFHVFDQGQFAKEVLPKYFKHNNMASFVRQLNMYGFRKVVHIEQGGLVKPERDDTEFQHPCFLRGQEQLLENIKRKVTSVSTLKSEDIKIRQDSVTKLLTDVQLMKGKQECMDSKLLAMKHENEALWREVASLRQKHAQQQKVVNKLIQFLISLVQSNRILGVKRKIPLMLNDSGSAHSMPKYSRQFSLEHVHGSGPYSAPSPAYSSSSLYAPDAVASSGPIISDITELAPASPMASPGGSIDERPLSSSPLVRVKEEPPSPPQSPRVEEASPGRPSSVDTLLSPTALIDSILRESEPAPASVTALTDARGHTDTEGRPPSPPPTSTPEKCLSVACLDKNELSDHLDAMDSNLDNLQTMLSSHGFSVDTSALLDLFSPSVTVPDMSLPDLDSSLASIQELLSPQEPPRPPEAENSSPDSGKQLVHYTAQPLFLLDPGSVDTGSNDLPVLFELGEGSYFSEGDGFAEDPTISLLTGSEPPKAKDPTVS
# Summary of the method: as §1
# [13] = biological target: T8, SPIC (Homo sapiens, UniProt Q8N5J4 1-248); conditions: protein: recombinant; tags: N-terminal GST; dsDNA, one strand shown
# T8 sequence: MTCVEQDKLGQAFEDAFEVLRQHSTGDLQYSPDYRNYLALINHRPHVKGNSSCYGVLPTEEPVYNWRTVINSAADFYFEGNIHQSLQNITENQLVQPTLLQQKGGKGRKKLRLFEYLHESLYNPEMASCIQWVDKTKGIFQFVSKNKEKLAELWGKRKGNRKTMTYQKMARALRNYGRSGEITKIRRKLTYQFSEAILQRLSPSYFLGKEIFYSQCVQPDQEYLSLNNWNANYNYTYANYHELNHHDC
# Summary of the method: as §1
# [14] = biological target: ELF4 (Homo sapiens, UniProt Q99607 1-663); conditions: protein: recombinant; tags: N-terminal GST; dsDNA, one strand shown
# Chain of ELF4 (Q99607 whole entry): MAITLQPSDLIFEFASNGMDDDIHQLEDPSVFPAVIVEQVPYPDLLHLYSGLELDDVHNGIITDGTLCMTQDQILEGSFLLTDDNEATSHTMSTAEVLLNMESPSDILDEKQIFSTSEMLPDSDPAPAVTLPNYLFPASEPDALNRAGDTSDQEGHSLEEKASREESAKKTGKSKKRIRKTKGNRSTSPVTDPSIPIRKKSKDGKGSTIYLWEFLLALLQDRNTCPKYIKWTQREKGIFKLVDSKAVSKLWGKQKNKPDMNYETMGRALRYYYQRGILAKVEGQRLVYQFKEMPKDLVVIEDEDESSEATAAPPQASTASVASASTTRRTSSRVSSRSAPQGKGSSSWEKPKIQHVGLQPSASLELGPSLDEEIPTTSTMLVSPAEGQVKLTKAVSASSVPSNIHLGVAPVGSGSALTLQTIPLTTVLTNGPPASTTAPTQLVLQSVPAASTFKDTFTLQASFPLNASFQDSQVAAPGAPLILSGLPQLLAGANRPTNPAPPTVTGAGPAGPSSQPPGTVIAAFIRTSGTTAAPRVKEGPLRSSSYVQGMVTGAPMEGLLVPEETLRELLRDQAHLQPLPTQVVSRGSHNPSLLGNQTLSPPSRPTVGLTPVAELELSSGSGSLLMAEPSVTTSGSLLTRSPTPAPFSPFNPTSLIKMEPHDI
# Summary of the method: as §1
# [15] = biological target: T9, ELK4 (Homo sapiens, UniProt P28324-2 1-405); conditions: protein: recombinant; tags: N-terminal GST; dsDNA, one strand shown
# T9 sequence: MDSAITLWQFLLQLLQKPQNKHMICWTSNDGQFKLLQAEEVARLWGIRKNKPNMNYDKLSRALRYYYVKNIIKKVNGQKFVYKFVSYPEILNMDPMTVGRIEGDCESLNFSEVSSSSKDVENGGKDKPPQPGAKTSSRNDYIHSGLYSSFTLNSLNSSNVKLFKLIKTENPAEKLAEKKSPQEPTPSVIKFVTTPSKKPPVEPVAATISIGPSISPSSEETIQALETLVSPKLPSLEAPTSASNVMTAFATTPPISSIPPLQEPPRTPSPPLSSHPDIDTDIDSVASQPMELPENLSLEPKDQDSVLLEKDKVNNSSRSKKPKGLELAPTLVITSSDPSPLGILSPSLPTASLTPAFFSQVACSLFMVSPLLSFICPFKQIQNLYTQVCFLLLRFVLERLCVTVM
# Summary of the method: as §1
# [16] = biological target: T10, ETV2 (Homo sapiens, UniProt O00321 1-342); conditions: protein: recombinant; tags: N-terminal GST; dsDNA, one strand shown
# T10 sequence: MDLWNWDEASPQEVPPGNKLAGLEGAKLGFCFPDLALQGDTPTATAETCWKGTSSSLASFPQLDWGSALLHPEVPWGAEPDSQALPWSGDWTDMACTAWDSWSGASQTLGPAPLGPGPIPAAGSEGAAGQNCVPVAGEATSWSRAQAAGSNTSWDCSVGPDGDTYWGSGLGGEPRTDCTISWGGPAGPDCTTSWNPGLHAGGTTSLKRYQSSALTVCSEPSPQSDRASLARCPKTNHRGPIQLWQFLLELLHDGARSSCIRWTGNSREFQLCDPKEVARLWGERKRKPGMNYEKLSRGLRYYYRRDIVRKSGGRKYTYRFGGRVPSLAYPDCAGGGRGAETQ
# Summary of the method: as §1
# [17] = biological target: T11, ELF3 (Homo sapiens, UniProt P78545 1-371); conditions: protein: recombinant; tags: N-terminal GST; dsDNA, one strand shown
# T11 sequence: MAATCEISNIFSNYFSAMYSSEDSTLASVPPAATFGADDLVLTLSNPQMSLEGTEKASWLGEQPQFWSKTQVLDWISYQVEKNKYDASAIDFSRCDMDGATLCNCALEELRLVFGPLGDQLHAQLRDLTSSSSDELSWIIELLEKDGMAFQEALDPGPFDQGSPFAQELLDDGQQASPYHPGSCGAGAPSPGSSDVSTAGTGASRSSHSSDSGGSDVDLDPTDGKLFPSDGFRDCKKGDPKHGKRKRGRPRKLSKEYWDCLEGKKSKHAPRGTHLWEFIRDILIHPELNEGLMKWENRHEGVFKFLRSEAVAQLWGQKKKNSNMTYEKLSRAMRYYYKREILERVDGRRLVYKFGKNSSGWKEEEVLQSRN
# Summary of the method: as §1
# [18] = biological target: ETV1 (Homo sapiens, UniProt P50549 1-477); conditions: protein: recombinant; tags: N-terminal GST; dsDNA, one strand shown
# Chain of ETV1 (P50549 whole entry): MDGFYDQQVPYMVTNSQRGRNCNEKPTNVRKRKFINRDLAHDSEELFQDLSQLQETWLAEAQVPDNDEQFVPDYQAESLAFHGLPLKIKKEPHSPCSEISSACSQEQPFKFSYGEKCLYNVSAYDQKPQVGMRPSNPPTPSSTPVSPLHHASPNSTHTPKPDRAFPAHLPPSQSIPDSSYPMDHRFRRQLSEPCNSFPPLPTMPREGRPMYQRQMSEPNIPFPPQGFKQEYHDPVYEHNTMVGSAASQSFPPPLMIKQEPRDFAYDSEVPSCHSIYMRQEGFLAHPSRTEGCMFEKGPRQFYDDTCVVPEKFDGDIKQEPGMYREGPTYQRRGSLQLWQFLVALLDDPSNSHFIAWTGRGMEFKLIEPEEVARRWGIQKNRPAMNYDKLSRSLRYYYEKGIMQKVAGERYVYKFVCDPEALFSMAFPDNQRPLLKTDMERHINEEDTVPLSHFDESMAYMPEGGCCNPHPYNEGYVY
# Summary of the method: as §1
sequence,measurement,setting,value
TGTACC,binding signal,[1],"1.42 fold enrichment (6-mer frequency, TF over GST control)"
same,binding signal,[2],"1.36 fold enrichment (6-mer frequency, TF over GST control)"
same,binding signal,[3],"1.29 fold enrichment (6-mer frequency, TF over GST control)"
same,binding signal,[4],"1.26 fold enrichment (6-mer frequency, TF over GST control)"
same,binding signal,[5],"1.34 fold enrichment (6-mer frequency, TF over GST control)"
same,binding signal,[6],"1.35 fold enrichment (6-mer frequency, TF over GST control)"
same,binding signal,[7],"1.33 fold enrichment (6-mer frequency, TF over GST control)"
same,binding signal,[8],"1.22 fold enrichment (6-mer frequency, TF over GST control)"
same,binding signal,[9],"1.28 fold enrichment (6-mer frequency, TF over GST control)"
same,binding signal,[10],"1.38 fold enrichment (6-mer frequency, TF over GST control)"
same,binding signal,[11],"1.4 fold enrichment (6-mer frequency, TF over GST control)"
same,binding signal,[12],"1.03 fold enrichment (6-mer frequency, TF over GST control)"
same,binding signal,[13],"1.39 fold enrichment (6-mer frequency, TF over GST control)"
same,binding signal,[14],"1.26 fold enrichment (6-mer frequency, TF over GST control)"
same,binding signal,[15],"1.39 fold enrichment (6-mer frequency, TF over GST control)"
same,binding signal,[16],"1.35 fold enrichment (6-mer frequency, TF over GST control)"
same,binding signal,[17],"1.38 fold enrichment (6-mer frequency, TF over GST control)"
same,binding signal,[18],"1.37 fold enrichment (6-mer frequency, TF over GST control)"
